Assay results as given in PubChem BioAssay (NCATS).
Results filed as inconclusive are left out. The source made the active and inactive calls. The call rests on the fitted dose curve; in most records, active means well fitted inhibition curve with a large enough effect; inconclusive means small, poorly fitted or top-dose-only effect; inactive means no such curve, though single readings can be large or run the other way.

test: qHTS assay for measurement of the activity of small molecule inhibitors on Zika virus induced Caspase-3 activity in human iPSC derived neural progenitor cells (hNPCs) (AID 1224857); settings: hNPCs ZIKV-induced caspase-3/7, Caspase-Glo luminescence, 6 h; series mostly up to 45.7 µM; activity change, negative = inhibition: at the top concentration; further: nearly all actives have a fitted effect of over 65% in size
From the text: National Center for Advancing Translational Sciences [NCATS]
Johns Hopkins University School of Medicine
Increase in the Caspase-3 activity indicates an activation of apoptosis cell death pathway caused by Zika virus infection in certain types of neuronal cells including human neural progenitor cells (hNPCs), astrocytes, and astrocytoma cell line (SNB-19). This cell-based caspase-3 activity assay measures the increased caspase-3 activity in the human iPSC derived neural progenitor cells (hNPCs) after a 6-hour Zika virus infection with a luminescence readout. A decrease in the luminescence signal in this assay by small molecule treatment indicates an inhibitory effect of that small molecule on the Zika virus induced caspase-3 activity that may correlate with its effect on reduction of Zika virus caused cell death.
The medium for hNPCs consists of DMEM/F12, N2 supplement (ThermoFisher, Cat.# 17502048), NEAA (ThermoFisher, Cat. # 11140050), 2 ug/ml heparin, 2 uM cyclopamine, and B27 (ThermoFisher, Cat. # 17504044). A Caspase-Glo 3/7 assay kit (catalog number G8092; Promega, Madison, WI) was used to detect caspase-3 activity induced by Zika virus infection in human cells. The reagent mixture was reconstituted as described in the protocol from the manufacturer. Polystyrene tissue culture treated and PDL coated white plates were obtained from Greiner Bio-One (Monroe, NC). Cells were seeded in 384- or 1536-well assay plates and cultured at 37 C with 5% CO2 for 16 to 20 hours. The typical cell seeding density in the 1536-well plate assay is 350 cells/well in 3 ul medium for hNPCs in tissue culture treated plates. Compounds were added to cells and incubated for one hour before addition of ZIKV solution to cells (2 FFU/cell). After incubation at 37 C with 5% CO2 for 6 hours, the reagent mixture of Caspase-Glo 3/7 assay kit was added to each well, followed by incubation at room temperature for 30 minutes. The luminescence intensity of the assay plates was measured using a ViewLux plate reader (PerkinElmer). Data were normalized by using the cell-containing wells without ZIKV as a negative control (0% induction of caspase 3/7 activity) and wells containing ZIKV infected cells (Caspase-3 activity induced) as a positive control (100% induction of caspase 3 activity). The percentage inhibitions of the increased Caspase-3 activity by small molecule inhibitors were then calculated.

| SMILES | activity change, negative = inhibition |
| --- | --- |
| NC(=O)c1c(OCc2c(F)cc(Br)cc2F)nsc1NC(=O)NCCCCN1CCCC1 | 88% (inactive) |
| C1=CCOCc2cc(ccc2OCCN2CCCC2)Nc2nccc(n2)-c2cccc(c2)OCC1 | 28.6% (inactive) |
| Cc1coc2c1C(=O)C(=O)c1c-2ccc2c1CCCC2(C)C | 20% (inactive) |
| CNC(=O)c1c(F)cccc1Nc1nc(Nc2cc3c(cc2OC)CCN3C(=O)CN(C)C)nc2[nH]ccc12 | -17.3% (inactive) |
| O=C(O)CO.[NH2-].[NH2-].[Pt+2] | 27.7% (inactive) |
| Cn1c(=O)n(-c2ccc(C(C)(C)C#N)cc2)c2c3cc(-c4cnc5ccccc5c4)ccc3ncc21 | 40.4% (inactive) |
| O=C(Nc1cc(C(F)(F)F)cc(C(F)(F)F)c1)c1cc(Cl)ccc1O | 45.5% (inactive) |
| CCOc1ccccc1OCCNC(C)Cc1ccc(OC)c(S(N)(=O)=O)c1 (stereo not given) | -5.44% (inactive) |
| Cc1cc(Nc2ncnc3ccc(-c4ccc(CNCCS(C)(=O)=O)o4)cc23)ccc1Oc1ccn2ncnc2c1 | -4.93% (inactive) |
| CC[C@@]1(O)C(=O)OCc2c1cc1n(c2=O)Cc2cc3cc(O)ccc3nc2-1 | 120% (inactive) |
| Clc1cccc(-n2nnnc2NCc2ccccc2Oc2ccccn2)c1Cl | 39.9% (inactive) |
| O=C(CCCCCCC(=O)Nc1ccc([C@H]2O[C@@H](CSc3nc(-c4ccccc4)c(-c4ccccc4)o3)C[C@@H](c3ccc(CO)cc3)O2)cc1)NO | -0.567% (inactive) |
| NC(=O)c1cccc2cn(-c3ccc([C@@H]4CCCNC4)cc3)nc12 | 8.39% (inactive) |
| COc1cc2c(cc1-c1c(C)noc1C)ncc1[nH]c(=O)n([C@H](C)c3ccccn3)c12 | -8.97% (inactive) |
| O=C(C=Cc1c(C(=O)O)[nH]c2cc(Cl)cc(Cl)c12)Nc1ccccc1 | 6.1% (inactive) |
| C[C@]1(CO)CN(c2cc(C(=O)Nc3ccc4c(c3)-c3c(c(C(N)=O)nn3-c3ccc(F)cc3)CC4)c(Cl)cn2)C[C@@]1(C)CO | 36.7% (inactive) |
| NCC(=O)Nc1ccc(-n2nc(C(F)(F)F)cc2-c2ccc3c(ccc4ccccc43)c2)cc1 | -7.99% (inactive) |
| CCC(=C(c1ccccc1)c1ccc(OCCN(C)C)cc1)c1ccccc1 | 49.2% (inactive) |
| O=C(c1cncc(Br)c1)N1CCC(N2CCCC2)CC1 | -6.81% (inactive) |
| Cc1[nH]c2ccccc2c1CCNCc1ccc(C=CC(=O)NO)cc1 | 27.7% (inactive) |

| SMILES | activity change, negative = inhibition |
| --- | --- |
| Fc1cc(-c2cccc3ncc(-c4cnn(C5CCNCC5)c4)nc23)cc(F)c1CN1CCOCC1 | -4.35% (inactive) |
| Nc1ncnc2c1c(-c1cnc3[nH]ccc3c1)nn2C1CCCC1 | 82% (inactive) |
| CN(C)c1nc(Cc2ccc(NC(=O)c3ccc4ccccc4c3)cc2)nc(Cl)c1CC(=O)O | -7.29% (inactive) |
| C[C@]12CC[C@H](O)CC1=CCC1C2CC[C@]2(C)C(n3cnc4ccccc43)=CCC12 (stereo not given in full) | -12.8% (inactive) |
| CN1CCC(CNc2ccc3ncc(-c4cccc(OC(F)(F)F)c4)n3n2)CC1 | 67% (inactive) |
| CN1c2cc(O)c(N=NC(N)=O)cc2CC1S(=O)(=O)O (stereo not given) | 2.63% (inactive) |
| C1Cc2[nH]nc(-c3nn[nH]n3)c2C1 | 21.2% (inactive) |
| C=C1C(=CC=C2CCCC3(C)[C@@H]([C@H](C)C=CC=CC(O)(CC)CC)CC[C@@H]23)C[C@@H](O)C[C@@H]1O (stereo not given in full) | -23.4% (inactive) |
| O=C(O)C1(Cc2cccc(Nc3nccs3)n2)CCC(Oc2cccc(Cl)c2F)CC1 (stereo not given) | 35.4% (inactive) |
| COc1cc2c(Oc3ccc4[nH]c(C)cc4c3F)ncnc2cc1OCCCN1CCCC1 | 46% (inactive) |
| CC(=O)Nc1sc2c(c1-c1nc3ccccc3s1)CNC2 | -25.9% (inactive) |
| C[C@H]1C[C@@H]2[C@@H]([C@@H](O)C[C@@]3(C)[C@H]2CC[C@]3(O)C(=O)CO)[C@@]2(C)C=CC(=O)C=C12 | 2.4% (inactive) |
| CS(=O)(=O)c1ccc(-c2cnc(N)c(C(=O)Nc3ccccc3)n2)cc1 | 27.5% (inactive) |
| Cc1cn2cc(C(=O)N(C)CCO)cc(N[C@@H]3CCOc4cccc(C)c43)c2n1 | 25.9% (inactive) |
| Cc1ccc(C(=O)Nc2ccc(CN3CCN(C)CC3)c(C(F)(F)F)c2)cc1C#Cc1cnc2cccnn12 | 39.9% (inactive) |
| Cc1cc(Nc2nc(N[C@@H](C)c3ccc(F)cc3)c(C#N)cc2F)n[nH]1 | 86.8% (inactive) |
| CC(NCc1ccc2c(c1)nc(NC(=O)c1ccc(-c3cn[nH]c3)s1)n2CC(C)(C)O)C(C)(C)C (stereo not given) | 13.3% (inactive) |
| CC1(O)CC(c2nc(-c3ccc4ccc(-c5ccccc5)nc4c3)c3c(N)nccn23)C1 (stereo not given) | 39.8% (inactive) |
| O=C(Cc1ccc(-c2ccc(OCCN3CCOCC3)cc2)cn1)NCc1ccccc1 | 25.1% (inactive) |
| COc1ccc(C(=O)CC2(O)C(=O)Nc3c(Cl)ccc(Cl)c32)cc1 (stereo not given) | 58.2% (inactive) |
